According to PubChem BioAssay AID1486 (The Scripps Research Institute Molecular Screening Center, 2009):
In all, about 220,000 compounds went through this assay and about 2,400 (1.1%) were called active. Only a selection was taken, and actives are over-represented in it overall. Values without a mark were called inactive.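 How the source made its calls: active means inhibition above a per-campaign cutoff, the mean inhibition of all tested compounds plus 3 SD (cut at about 27% in these data); inactive means the rest.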

Experiment: parental Ba/F3 cell viability inhibition, counter-screen for JAK2V617F inhibitor project, murine pro-B, CellTiter-Glo luminescence (AID 1486);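 further: 0% = DMSO wells and 100% = JAK Inhibitor I control wells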
Conditions: CellTiter-Glo ATP luminescence, at 5.6 µM, hits give high values

| Compound | inhibition |
| --- | --- |
| CN(CC(=O)Nc1cccc(F)c1)CC(=O)Nc1cccc([N+](=O)[O-])c1 | 3.37% |
| CSc1nc(N(C)NC(=O)c2cccc(C)c2)c2ccccc2n1 | 90.9% (active) |
| COc1ccc(S(=O)(=O)NCC2CCCN(C(=O)c3occc3C)C2)cc1 (stereo not drawn) | 7.62% |
| N#Cc1ncc(C(F)(F)F)cc1Oc1cccnc1 | 3.06% |
| COc1ccc2c(c1OC)C(=O)OC2Nc1nc(-c2ccccc2)cs1 (stereo not drawn) | 40.2% (active) |
| CCn1c(SCC(=O)Nc2ccc(C)cc2)nc2nc3c(cc2c1=O)CCCC3 | 1.35% |
| C/C(=N\N1CCN(Cc2ccc(C)cc2)CC1)c1ccco1 | 3.54% |
| COc1cccc(Nc2nnc(SCC(=O)N3CC(=O)Nc4ccccc43)s2)c1 | -3.89% |
| Cc1cc(NCc2cccnc2)no1 | 1.06% |
| CC(=O)c1sc(NC(=O)c2cccc3ccccc23)nc1C | 4.12% |
| COCC(C)n1c(C)cc(C(=O)COc2ccc(C)nc2[N+](=O)[O-])c1C (stereo not drawn) | 3.84% |
| O=C(Nc1ccc(Cl)cc1)N1CCc2[nH]c3ccccc3c2C1 | 4.99% |
| CCN(CC)S(=O)(=O)c1ccc(OC(C)C)c(N)c1 | 5.49% |
| O=C(O)c1cccc(NC(=S)N/N=C/c2c[nH]c3ccccc23)c1 | 7.89% |
| C=CCNC(=S)N/N=C/c1ccc(C)s1 | -10.6% |
| Cc1nnc(CN(C)Cc2cn[nH]c2-c2ccc(-c3ccccc3)cc2)o1 | 3.87% |
| CNC(=O)COc1ccc(S(=O)(=O)Nc2ccccc2)cc1 | 0.46% |
| Cc1ccc(F)cc1NC(=O)Cc1nn(C)c(=O)c2ccccc12 | 37.3% (active) |
| Fc1ccc2[nH]c3c(N4CCN(Cc5ccc6c(c5)OCO6)CC4)ncnc3c2c1 | 43.4% (active) |
| S=c1ccc2ccccc2[nH]1 | 2.2% |
| O=C(CCCn1c(SCC(=O)c2ccc(F)cc2)nc2ccccc2c1=O)NCc1ccco1 | 4.54% |
| COc1cccc(OC)c1C(=O)Nc1ccc(N2CCCCC2)cc1 | 9.75% |
| Cc1ccc(-c2nn(-c3ccccc3)cc2CN(Cc2ccccc2)C(=O)CCC(=O)O)o1 | 6.11% |
| COc1ccc(-c2cc(C(F)(F)F)nc(SCC(=O)Nc3ccc4c(c3)OCO4)n2)cc1OC | 6.51% |
| CN(CC(=O)NC1CCCC1)S(=O)(=O)c1cnc[nH]1 | -0.47% |

| Compound | inhibition |
| --- | --- |
| COC(=O)c1cccc(NS(C)(=O)=O)c1 | -2.38% |
| Cc1ccc(N=C2NC(=O)c3cccc([N+](=O)[O-])c32)cc1 | 2.95% |
| CN(C)/C(CN1CCCCC1)=C1\N=C(c2ccccc2)OC1=O | 7.38% |
| CC(=O)c1ccc(Oc2cc(C)nc(-n3nc(C)cc3C)n2)cc1 | 73.9% (active) |
| O=C(CNS(=O)(=O)c1ccccc1)NCC(=O)OCc1ccccc1F | 8.12% |
| O=C(Cn1cnc2ccccc21)N/N=C/c1ccco1 | 1.87% |
| COc1cccc(C(O)Cc2nc3ccccc3n2C)c1OC (stereo not drawn) | 0.12% |
| CC1(C)CC(=O)C(C=NCCC2=CCCCC2)=C(O)C1 | 6.01% |
| COc1ccc(F)cc1S(=O)(=O)Nc1ccc2c(c1)OCO2 | 3.23% |
| Nc1ccc(C(=O)OCC(=O)NC2CCS(=O)(=O)C2)cc1[N+](=O)[O-] (stereo not drawn) | -1.89% |
| CCCNC(=O)OC[C@H]1O[C@H](CCO/N=C/[C@@H](NS(=O)(=O)c2ccc(C)cc2)[C@H](C)/C=C/CC(=O)OC)C=C[C@@H]1Oc1ccc(OC)cc1 | 1.98% |
| COC(=O)c1noc(C)c1-c1ccnn1C(=O)c1ccc(Cl)cc1 | -1.68% |
| CC(=O)Nc1ccc(Nc2c3ccccc3nc3ccccc23)cc1 | 97.3% (active) |
| CCOC(=O)c1ccc(NC(=O)CSc2ncccn2)cc1 | 0.67% |
| CCOC(=O)C1(S(=O)(=O)c2ccccc2)CCN(Cc2ccccc2)CC1 | 8.01% |
| O=C(C[n+]1cc(-c2ccc(Cl)c(Cl)c2)n2c1CCC2)c1cccs1 | 10.5% |
| COc1ccc2nc(Nc3nc(-c4cc5ccccc5oc4=O)cs3)sc2c1 | 6.64% |
| CC(=O)Nc1nc(N(C)C)nc(N(C)C)n1 | 2.27% |
| COc1cc(/C=C2/C(=O)ON=C2C)ccc1OCc1ccccc1F | 5.96% |
| COc1ccc(C(=O)C[n+]2ccc(N)c(C)c2C)cc1 | 74.6% (active) |
| C=C(C)Cn1c(SCC(=O)NCc2ccco2)nc2sc3c(c2c1=O)CCC3 | 1.93% |
| COc1ccc(CCNS(=O)(=O)c2ccc(C(=O)NCc3ccco3)cc2)cc1OC | 3.88% |
| CCOc1ccc(N2C(=O)CN(c3cccc4ccccc34)C2=S)cc1 | 80.4% (active) |
| Cc1cc(NC(=O)CN2C(=O)NC(C)(CCc3ccccc3)C2=O)no1 (stereo not drawn) | -0.49% |
| Nc1ccc(Oc2ccc(Cl)cc2)cc1 | 9.91% |

| Compound | inhibition |
| --- | --- |
| COc1ccc(NS(=O)(=O)c2ccc(NC(C)=O)cc2)cc1OC | 36.4% (active) |
| CCOC(=O)C1CCN(C(=O)/C=C/c2cc(OC)c(OC)c(OC)c2)CC1 | 2% |
| CSC1=NCCN1C(=O)Cc1cccc2ccccc12 | 2.66% |
| Cc1nc(/N=C(\N)NC(=O)NC2CCCCC2)nc2ccccc12 | 4.49% |
| C=CCNc1scc(-c2ccccc2)[n+]1CC=C | 1.05% |
| O=C(Nc1ccccc1Cl)c1ccc2nsnc2c1 | 9.68% |
| CCOc1ccc(S(=O)(=O)Nc2ccc(S(=O)(=O)Nc3cc(OC)ccc3OC)cc2)cc1 | 5.24% |
| CCCCNc1nc2c(c(=O)n(C)c(=O)n2C)n1Cc1cccc(OC)c1 | 48.4% (active) |
| CCOCCCn1c(NN)nc2ccccc2c1=O | 1.96% |
| COC(=O)C(NC(=O)c1ccc(OC)cc1)(Nc1ncc(S(=O)(=O)c2ccc([N+](=O)[O-])cc2)s1)C(F)(F)F (stereo not drawn) | -1.49% |
| O=S(=O)(NCc1ccco1)c1cnc(Cl)c(Cl)c1 | -2.02% |
| CN1CCN(C(=O)CCc2nc(-c3ccc(Cl)cc3)no2)CC1 | 5.12% |
| Nc1scc[n+]1Cc1cccc2cccnc12 | -7.17% |
| NS(=O)(=O)c1ccc(NC(=O)COC(=O)c2ccc(Cl)nc2)cc1 | 4.09% |
| COc1ccc(-c2csc(NC3OC(=O)c4ccccc43)n2)cc1 (stereo not drawn) | -1.11% |
| Cc1ccc(NC(=O)Cn2nc(C)c3ccccc3c2=O)c(C)c1 | 4.31% |
| O=S(=O)(c1ccc(Br)cc1)n1ccc2ccccc21 | 36.7% (active) |
| CCOc1cccc(-c2nnc3sc(COc4ccc(OC)cc4)nn23)c1 | 3.78% |
| CC1CCN(C(=O)c2ccc(S(=O)(=O)Cc3cc(F)ccc3F)c([N+](=O)[O-])c2)CC1 | 2.51% |
| Cc1cc(OCCN2CCCC2)cc(C(C)C)c1 | 93.8% (active) |
| CCN(CC)c1ccc(NC(=O)c2ccc(Cl)nc2)cc1 | 72.5% (active) |
| NS(=O)(=O)c1ccc(CNC(=O)c2cnccn2)cc1 | -6.36% |
| O=C(COC(=O)CCc1nc2ccccc2c(=O)[nH]1)Nc1ccc(N2CCOCC2)cc1 | -2.42% |
| O=C1CCCCC1C(=O)c1ccccc1 (stereo not drawn) | 0.06% |
| COc1ccc(-c2cc(C(=O)NCc3ccco3)no2)cc1OC | 4.7% |

| Compound | inhibition |
| --- | --- |
| N=C1/C(=C/c2cccn2-c2cccc([N+](=O)[O-])c2)C(=O)N=C2SC=CN12 | 3.29% |
| COc1ccc(C2=NOC(C(=O)NCc3ccco3)C2)cc1OC (stereo not drawn) | 64.1% (active) |
| COc1ccc(-c2csc(-c3cccs3)n2)cc1OC | 6.08% |
| CC(C)OCCCNc1ncnc2c1[nH]c1ccc(F)cc12 | 69.9% (active) |
| COC(=O)C1=C(NC(=O)C(C)(C)C)CCS1 | -0.46% |
| CN(C)c1cc[n+](Cc2ccccc2)cc1 | 66.3% (active) |
| COc1ccc(C(=O)NN(C)c2nc(-c3ccccc3)cc(C)c2S(C)(=O)=O)cc1 | 6.2% |
| O=C(COC(=O)CNC(=O)c1ccccc1F)NCC(F)(F)F | 0.89% |
| Cc1cc(C)c2nc(SCC(=O)N(C)C3CCS(=O)(=O)C3)cc(C)c2c1 (stereo not drawn) | 2.01% |
| CCOC(=O)c1cn(Cc2cccc(C)c2)nn1 | 2.15% |
| CCN1CCN(C(c2cccnc2)c2cc(Cl)c3cccnc3c2O)CC1 (stereo not drawn) | 4.4% |
| N#Cc1ccccc1NC(=O)c1cccc(COc2ccc(Cl)cc2Cl)c1 | 1.93% |
| CCOC(=O)C1=C(N)N2C(=O)C(C)SC2=C(C(=O)OCC)C1c1cc(OC)c(OC)c(OC)c1 (stereo not drawn) | 66% (active) |
| CCCOC(=O)c1[nH]c2c(c1C)C(=O)CC(c1cccs1)C2 (stereo not drawn) | 75.9% (active) |
| CC1(C)CCSC(/C=C/c2ccccc2)=N1 | -2.99% |
| CCCCCCCCn1c2c(c(=N)c3c1CCC3)CCCC2 | 88.4% (active) |
| COc1cc(OC)cc(C(=O)NC2CCN(C(=O)N3c4ccccc4Sc4ccccc43)CC2)c1 | 6.78% |
| Cc1ccc(S(=O)(=O)Nc2ccc3ncccc3c2)cc1 | 37.5% (active) |
| CC1(C)C=C2[C@H]3CC[C@@H]4[C@@]5(C)CCC(=O)C(C)(C)[C@@H]5CC[C@@]4(C)[C@]3(C)CC[C@@]2(C(=O)O)CC1 | 4.85% |
| COc1cc(NS(=O)(=O)c2ccc(NC(C)=O)cc2)cc(OC)c1 | 6.53% |
| Cc1ccccc1NC(=O)CN1C(=O)N/C(=C\c2cccn2-c2cccc(C(=O)O)c2)C1=O | 7.07% |
| Cc1csc(NC(=O)c2ccc(-c3ccc(Cl)cc3Cl)o2)n1 | 5.38% |
| CCOn1c(SC(C)C)nc2ccccc2c1=O | 3.34% |
